Screens deposited in PubChem by The Scripps Research Institute Molecular Screening Center.
ADAM17 inh = inhibitors of human ADAM17 | inhibition, % at 6.95 µM | hit rate 0.83% among 370,000 | recombinant ADAM17, EDANS/DABCYL FRET peptide cleavage | P78536 | AID 720648;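 active = inhibition above the mean of compounds lying between control limits plus 3 SD, set per campaign, cut at about 8.5% in these data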;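 also: 0% = DMSO-only wells as the low control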
Target sequence (P78536 215-824 limits assumed): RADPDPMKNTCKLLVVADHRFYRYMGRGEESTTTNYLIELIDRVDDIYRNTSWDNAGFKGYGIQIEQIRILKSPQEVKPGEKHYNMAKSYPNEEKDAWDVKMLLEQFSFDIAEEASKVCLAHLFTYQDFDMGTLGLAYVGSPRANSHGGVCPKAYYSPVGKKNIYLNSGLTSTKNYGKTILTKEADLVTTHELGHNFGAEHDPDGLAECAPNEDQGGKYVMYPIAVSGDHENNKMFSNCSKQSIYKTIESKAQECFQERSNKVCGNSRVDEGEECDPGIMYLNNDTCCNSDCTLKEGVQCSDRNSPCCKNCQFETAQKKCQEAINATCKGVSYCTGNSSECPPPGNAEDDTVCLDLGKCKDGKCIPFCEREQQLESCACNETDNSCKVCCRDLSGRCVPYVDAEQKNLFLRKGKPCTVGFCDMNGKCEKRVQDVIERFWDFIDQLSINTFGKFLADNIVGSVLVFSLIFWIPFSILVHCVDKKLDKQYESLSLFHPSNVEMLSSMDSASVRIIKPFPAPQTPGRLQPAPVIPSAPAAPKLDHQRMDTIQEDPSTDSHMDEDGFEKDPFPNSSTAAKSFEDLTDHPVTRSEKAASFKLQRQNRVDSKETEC
ADAM10 inh = ADAM10 inhibition, QFRET primary screen. O14672. recombinant ADAM10, EDANS/DABCYL FRET peptide cleavage, 3 h. inhibition, % at 7 µM. hit rate 0.62% among 370,000. AID 720582;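 active = inhibition above a per-campaign cutoff equal to the mean of compounds falling between control-based bounds plus 3 SD, cut at about 20% in these data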;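 also: 0% = DMSO wells while the 100% control is not disclosed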
PLC-gamma1 inh = PLC-gamma1 (human) inhibition, primary screen; P19174; purified PLC-gamma1, fluorogenic substrate, fluorescence; inhibition, % at 12.2 µM; hit rate 0.84% among 370,000; AID 720700; in the data active = inhibition above about 9.5%
KLK7 zymogen act = proKLK7 (human) activation, primary screen; purified proKLK7, EDANS-DABCYL substrate fluorescence; 100% is mature enzyme control, 0% vehicle; AID 652039; hit rate 0.9% among 370,000; activation, % at 7 µM; P49862;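 active = activation above the mean of all tested compounds plus 3 SD, computed per campaign excluding outliers beyond control limits, cut at about 13% in these data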
PLCb3 inh = blocks human PLC-beta3 enzyme activity; Q01970; Purified PLC-beta3, fluorogenic substrate, fluorescence; inhibition, % at 12.2 µM; hit rate 0.18% among 370,000; in the data active = inhibition above about 11%;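 also: 0% = median of compound wells on plate and 100% = full blocker control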
ADAM10 counter = ADAM10 inhibition, counter-screen for ADAM17 exosite hits. inhibition, % at 6.95 µM. shares compounds with ADAM17 inh. hit rate 47% among 2,900. recombinant ADAM10, EDANS/DABCYL FRET peptide cleavage, 3 h;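 active = mean inhibition over the triplicate runs exceeds the activity threshold set in the earlier primary screen, cut at about 20% in these data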;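 also: 0% = DMSO wells and 100% = marimastat wells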
ADAM17 confirm = confirmation of inhibitors of human ADAM17. AID 743257. shares compounds with ADAM17 inh. inhibition, % at 6.95 µM. recombinant ADAM17, EDANS/DABCYL QFRET peptide cleavage. hit rate 65% among 2,900;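 active = mean inhibition across replicates above the hit cutoff set in the primary screen, cut at about 8.5% in these data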;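 also: 0% = DMSO wells and 100% = marimastat wells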
* marks the source's active call; other numbers are inactive results; i = inactive; . = no result given. Only some compounds are listed: those with a hit (about 2.9% of all), similar ones and a draw of the others.

SMILES	ADAM17 inh	ADAM10 inh	PLC-gamma1 inh	KLK7 zymogen act	PLCb3 inh	ADAM10 counter	ADAM17 confirm
C[C@@H]1CN([C@H](C)CO)C(=O)c2cc(NC(=O)Cc3cn(C)c4ccccc34)ccc2O[C@H]1CN(C)C(=O)Nc1ccc2c(c1)OCO2	13.7*	17.8	5.9	-0.1	-4.7	5.0	4.8
O=S(=O)(c1cccc(Cl)c1)N1CCN(S(=O)(=O)c2ccc3c(c2)OCCO3)CC1	10.3*	12.2	6.1	-0.3	6.8	6.5	6.2
CCC(=O)Nc1nc2ccccc2n1CCN(C)C	-0.7	3.0	2.2	-0.5	2.1	.	.
O=C(NOC(=O)c1cc(Br)ccc1Cl)c1cccs1	-1.9	6.6	1.7	-0.4	4.0	.	.
O=C(Nc1ccccc1)C1Cc2c(-c3cccc(F)c3)ccnc2O1 (stereo not given)	0.4	2.1	2.1	0.3	-0.8	.	.
COc1ccc(NCc2nnc(SCC(=O)Nc3nc(-c4ccccc4)cs3)n2-c2ccccc2)cc1	-1.5	5.7	3.9	0.2	-0.1	.	.
Cc1cc(OCC(=O)NCCN2CCOCC2)cc(C)c1Br	-2.5	-7.8	1.3	-1.2	1.1	.	.
O=C(COc1cccc(Cl)c1)NNC(=S)Nc1ccccc1	9.8*	13.4	4.8	-0.7	-1.9	14.2	9.7*
Clc1cccc(COn2c(-c3ccc(Cl)cc3Cl)nc3ncccc32)c1	11.2*	3.7	1.9	0.7	-7.3	-13.4	3.9
O=C(O)c1ccc(/C=N/NC(=O)c2ccc(F)cc2)cc1	0.9	5.6	5.2	-0.8	-1.0	.	.
OC(c1ccc(-c2ccccc2)cc1)c1ncc(-c2ccc(F)cc2)[nH]1 (stereo not given)	11.4*	19.0	2.6	0.7	0.9	22.9*	12.2*
CCOC(=O)N1CCN(CC(=O)Nc2ccc(C)cc2)CC1	-1.4	1.2	-0.8	0.7	-2.1	.	.
O=C1NC2(CCCC2)N=C1c1ccc(Cl)cc1	9.6*	14.9	3.2	-1.3	4.4	11.5	4.9
CCOC(=O)C1=C(C(=O)OCC)C2N(Cc3ccc(C#N)cc3)c3ccccc3[C@@]23C[C@@H](C(=O)OC)N(S(=O)(=O)c2ccc(OC)cc2)C3=N1 (stereo not given in full)	11.9*	16.3	3.0	-0.1	4.6	19.4	11.9*
COc1ccc(N=C(N)NC(=O)OCc2ccccc2)cc1	-1.4	-6.5	0.1	0.2	0.0	.	.
CC1CN(Cc2ccco2)C(=S)NC1=O (stereo not given)	-3.4	-9.8	1.6	0.2	-1.0	.	.
CCCCn1c(SCC(=O)NCc2ccccc2)nc2ccc(N3CCOCC3)cc2c1=O	-39.7	-179.9	-332.0	-0.2	-477.1	.	.
COC(=O)[C@]12C[C@H](CC(=O)NCc3cccc4ccccc34)C(=O)N(Cc3ccccc3)C1=C[C@H](C(C)(C)C)O[C@@H]2C	5.0	11.7	0.1	0.5	4.5	.	.
COc1ccccc1NC(=O)Cn1nc(-c2ccc(Cl)cc2)c2ccccc2c1=O	8.7*	14.0	-21.9	0.0	6.3	14.0	14.3*
O=C(CCn1nc(-c2ccccc2)c2ccccc2c1=O)N1CCN(c2ccccc2)CC1	10.0*	12.5	5.7	0.5	0.8	5.9	8.2
C[C@@H](C(=O)Nc1ccc2ccccc2c1)[C@H]1C[C@]1(C)[C@H](NC(=O)OCc1ccccc1)c1ccccc1	3.7	7.4	0.1	-0.5	4.4	.	.
CCCCNC(=O)CCC(=O)Nc1ccc2nc(N3CCOCC3)cc(C)c2c1	-259.8	i	-72.9	3.2	-96.5	.	.
Cc1cc(C)cc(NC(=O)c2ccc(Cn3nc(C)c(Cl)c3C)o2)c1	9.8*	7.2	-2.2	-0.3	1.1	21.2*	9.5*
NC1=NS(=O)(=O)Nc2ccccc21	-382.8	i	-436.5	.	i	.	.
Cc1cc2c(cc1C)-n1nnnc1C(N1CCN(c3ccccn3)CC1)C(c1ccc3c(c1)OCO3)=N2 (stereo not given)	-9.3	-30.5	-14.7	-0.8	-15.4	.	.
SMILES	ADAM17 inh	ADAM10 inh	PLC-gamma1 inh	KLK7 zymogen act	PLCb3 inh	ADAM10 counter	ADAM17 confirm
C#Cc1ccc([C@@H]2C=C(C(=O)Nc3ccccc3)O[C@H](OCC)[C@H]2CCCO)cc1	10.8*	16.4	4.5	0.4	2.7	11.2	7.6
Cc1cc(NC(=O)COC(=O)C(Nc2ccc(C(F)(F)F)cc2Cl)C(C)C)no1 (stereo not given)	10.1*	19.6	1.2	-0.6	4.1	41.2*	23.6*
CSc1ccc(C(O)c2ncc(-c3cccc(OCc4ccccc4)c3)[nH]2)cc1 (stereo not given)	9.3*	18.7	-4.3	-0.8	-7.6	23.5*	11.5*
COC(=O)c1cc2c(c3c4cc(F)ccc4n(S(=O)(=O)c4ccc(C)cc4)c13)C(=O)N(Cc1ccc(N(C)C)cc1)C2	-0.8	0.5	-6.5	0.5	-5.4	.	.
C=CC[C@H]1c2ccccc2[C@H]2N3N=Cc4ccccc4[C@H]3[C@H](CCc3ccccc3)C(=O)N2N1C(=O)c1ccccc1	11.4*	14.6	-0.2	-1.8	1.5	4.6	7.8
Cc1nc2ccc(Cl)cc2nc1C	-0.9	2.5	1.0	0.3	-1.7	.	.
CC(=O)Nc1ccc(C(/C=C/c2ccccc2)Cc2ccccc2)cc1 (stereo not given)	5.5	16.1	-4.2	-0.4	-6.4	.	.
C[C@@H]1CCCCO[C@@H](CN(C)Cc2ccc(Cl)c(Cl)c2)[C@@H](C)CN([C@H](C)CO)C(=O)c2cc(NC(=O)CCC(F)(F)F)ccc2O1	9.2*	1.2	1.9	0.9	0.2	42.5*	22.4*
COC(=O)[C@H](C(C)C)N1CCc2nnn(Cc3ccccc3)c2-c2cc(F)ccc2S1(=O)=O	1.8	0.8	1.0	0.0	2.0	.	.
CS(=O)(=O)N(Cc1ccco1)CC(O)Cn1c2ccccc2c2ccccc21 (stereo not given)	9.9*	9.2	8.5	-0.1	4.4	3.6	4.6
CC/C(C)=N/Nc1nc2c(c(=O)[nH]c(=O)n2C)n1Cc1ccccc1	9.1*	13.9	-4.2	-0.1	-19.9	4.6	3.4
N=c1c2c(ccn1CCCCc1ccccc1)Oc1ccc3ccccc3c1C2c1ccccc1 (stereo not given)	9.6*	19.8	1.3	.	0.7	20.4*	14.4*
O=C(NCc1ccco1)c1ccc(S(=O)(=O)N2CCCc3ccccc32)cc1	10.4*	14.7	6.0	1.9	7.2	11.0	2.5
